CHO-K1 Ca antag – counter-screen for M1 antagonists: effect in parental CHO-K1 cells; inhibition, % at 3 µM; 360,000 compounds, 0.6% hits; ATP-induced calcium, Fluo-8 fluorescence; AID 602250;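 active means inhibition above a per-plate cutoff, the plate's mean sample inhibition plus 3 SD, cut at about 24% in these data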
CHRM1 antagonist – human CHRM1 antagonism | P11229 | CHO-K1 hM1, Fluo-8 calcium fluorescence, ACh EC80 antagonist | inhibition, % at 3 µM | 360,000 compounds, 1.3% hits;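 active means percent inhibition above its own plate's cutoff, namely the mean of that plate's compound wells plus 3 SD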;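 further: peak over basal fluorescence ratio during 140 s after agonist addition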
Target sequence (P11229 whole entry, looked up): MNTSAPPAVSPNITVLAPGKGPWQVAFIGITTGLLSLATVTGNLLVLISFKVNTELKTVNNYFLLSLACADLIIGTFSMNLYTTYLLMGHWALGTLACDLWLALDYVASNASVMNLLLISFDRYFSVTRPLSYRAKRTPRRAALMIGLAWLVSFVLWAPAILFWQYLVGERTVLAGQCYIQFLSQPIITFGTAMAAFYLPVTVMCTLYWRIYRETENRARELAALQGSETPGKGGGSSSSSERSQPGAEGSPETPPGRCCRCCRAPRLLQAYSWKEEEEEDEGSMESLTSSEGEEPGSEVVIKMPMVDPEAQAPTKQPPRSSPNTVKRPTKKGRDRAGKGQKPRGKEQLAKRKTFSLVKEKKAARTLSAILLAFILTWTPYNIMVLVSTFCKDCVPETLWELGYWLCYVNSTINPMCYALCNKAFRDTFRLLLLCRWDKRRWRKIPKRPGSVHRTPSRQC
M1 ag parental – M1 agonist counterscreen hit in parental CHO-K1 cells; Fluo-8 calcium fluorescence; scaled to maximal ATP response, vehicle zero; activation, % at 3 µM; 360,000 compounds, 0.48% hits; AID 602248; in the data active means activation above about 15%;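 further: untransfected CHO-K1 host cells lacking M1 receptor as counterscreen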
M1 PAM parental – M1 PAM counterscreen hit in parental CHO-K1 cells; ATP EC20, Fluo-8 calcium fluorescence; 0% at ATP EC20, 100% at ATP max; activation, % at 3 µM; 360,000 compounds, 0.02% hits; AID 602247;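 active means activation above the run cutoff, the mean activation of all test compounds plus 3 SD, cut at about 40% in these data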;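 further: peak over basal fluorescence ratio in a 140 s read after ATP addition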
M1 ag – human M1 muscarinic receptor agonism; P11229; CHO-K1 hM1, Fluo-8 calcium fluorescence, agonist mode; 0% DMSO, 100% acetylcholine EC100; activation, % at 3 µM; 360,000 compounds, 0.33% hits; AID 588814;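 active means activation above the run's mean compound activation plus 3 SD, cut at about 16% in these data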;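 further: peak over basal fluorescence ratio within a 140 s kinetic read after compound addition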
M1 PAM – positive allosteric modulators of human M1 muscarinic receptor; P11229; CHO-K1 hM1, Fluo-8 calcium fluorescence, ACh EC20; 0% = ACh EC20, 100% = maximal ACh; activation, % at 3 µM; 360,000 compounds, 0.088% hits; AID 588819; in the data active means activation above about 19%, passing the limit was not always enough
Numbers stand for hits; n = inactive. Hits are enriched below; roughly 2.4% of the tested compounds scored in any of these assays.

SMILES	CHO-K1 Ca antag	CHRM1 antagonist	M1 ag parental	M1 PAM parental	M1 ag	M1 PAM
O=C(Nc1nnc(-c2ccccc2Cl)o1)c1nc2ccccc2s1	n	n	47.9	n	73.8	n
Nc1c2ccccc2nc2ccccc12	n	n	n	n	n	n
CN(Cc1ccc(C#CCCO)cc1)CC1CCCN(CCc2ccc(Cl)cc2)C1 (stereo not given)	n	40	n	n	n	n
O=c1cc(O)c2c(=O)n(C3CCCCC3)c3ccccc3c2o1	n	n	n	n	n	n
CCN(CC)C1CCN(C(=O)c2cc(COc3ccc(-n4cncn4)cc3)on2)C1 (stereo not given)	n	42	n	n	n	n
CCc1ccccc1-n1nnnc1SCC(=O)Nc1cc(C)on1	n	n	n	n	n	n
O=C(C1COc2ccccc2O1)N1CCCCC1 (stereo not given)	24	n	n	n	n	n
CCOC(=O)CN1c2ccccc2NC(=O)CC1C (stereo not given)	n	n	n	43	n	n
O=C(O)CN1C(=O)/C(=C/C=C/c2ccccc2)SC1=S	31.3	n	n	n	n	n
O=C(NCC1CCCO1)c1ccccc1OCc1ccc(F)cc1 (stereo not given)	n	n	23.1	n	n	n
C=CC[C@@H](CC(=O)N(CCO)Cc1ccccc1)C(=O)N[C@H](COC(=O)[C@@H](CC=C)Cc1ccc(F)cc1)c1ccccc1	n	n	n	n	n	n
CC(C)Oc1ccc(S(=O)(=O)N2CCOCC2)cc1NC(=O)c1ccc(N2CCCC2=O)cc1	n	n	n	n	n	n
O=Cc1cn(-c2ccccc2)nc1-c1ccccc1	n	n	n	n	n	n
O=C(CCN1CCC2CCC(C2)C1)c1ccccc1 (stereo not given)	n	n	n	n	n	n
CCN=C(NCC)SC1CC(=O)N(c2cccc(OCC)c2)C1=O (stereo not given)	30	44	n	n	n	n
O=C(NCCc1ccc(Cl)cc1)c1ccc(CS(=O)Cc2ccccc2Cl)o1 (stereo not given)	n	36.6	n	n	n	n
Cn1c(N)c(-c2ccccc2)c2ccc([N+](=O)[O-])cc2c1=O	n	42	16	n	62	n
O=c1cc(O)c2c(=O)n(-c3ccccc3)c3c(c2o1)CCCCCC3	24	n	n	n	n	n
CCOC(=O)C1CCN(CC(C)(C)NS(=O)(=O)c2ccccc2)CC1	n	n	18.5	n	n	n
CCOC(=O)c1ccc(NC(=O)N2CCN(c3cccc(OC)c3)CC2)cc1	n	44.4	n	n	n	n
CN1CCN(C(=O)/C(=C/c2ccc(F)cc2)NC(=O)c2ccccc2)CC1	n	n	n	n	n	n
Cc1ccc(/C=C/C(=O)O)cc1S(=O)(=O)N1CCCCC1	n	40	n	n	n	24
Oc1ccccc1-c1n[nH]c(-c2ccccc2O)n1	n	n	17.3	n	n	n
CN1CCN(CCC=C2c3ccccc3Sc3ccc(S(=O)(=O)N(C)C)cc32)CC1	n	n	n	n	n	n
COc1ccc(NC(=O)Cc2coc3cc(C)c(C(C)C)cc23)cc1S(=O)(=O)N1CCOCC1	n	n	n	n	n	n
SMILES	CHO-K1 Ca antag	CHRM1 antagonist	M1 ag parental	M1 PAM parental	M1 ag	M1 PAM
Cn1c(=O)[nH]c(=O)c2c1nc(NCc1ccccc1)n2CCCc1ccccc1	26	n	n	n	n	n
O=C(COC(=O)C12CC3CC(CC(Br)(C3)C1)C2)N1CCOCC1	n	n	16.6	n	n	n
CN(Cc1ccccc1)C1CCN(Cc2ccccc2[N+](=O)[O-])CC1	n	90	n	n	n	n
Cc1ccc2c(c1)C1CN(C)CCC1N2C(=O)c1cccc(S(=O)(=O)N2CC(C)CC(C)C2)c1 (stereo not given)	n	37	n	n	n	n
O=C(CCS(=O)(=O)c1ccccc1)Nc1ccccc1F	n	n	n	n	n	n
CC12CCC3(CO)COC(c4ccccc4O1)C2C3 (stereo not given)	n	n	n	n	n	n
CCOc1ccc(S(=O)(=O)N2CCC(C(=O)NC3CC3)CC2)cc1C	n	n	n	n	n	n
N#Cc1cc(C(=O)c2ccccc2O)cn(-c2nccs2)c1=O	25	n	72	n	45	n
CN(C)c1ncc(CN2CCC(CO)(CCCc3ccccc3)CC2)s1	n	n	n	n	20	n
COc1cccc(OC)c1C(=O)Nn1c(-c2cccc(C)c2)nc2ccccc2c1=O	24	n	n	n	n	n
CC(=O)c1nn(-c2cccc(Br)c2)cc1C(=O)c1ccc2ccccc2c1	n	35	n	n	n	n
C[C@H]1COC(=O)CC/C=C\C[C@H](CC(=O)N(CCO)Cc2ccccc2)C(=O)N1	n	n	n	n	n	n
CCCC1/C(=N/O)CC(c2ccccc2)NC1c1ccccc1 (stereo not given)	37	n	18	n	n	n
Cc1ccc(NC(=O)CN(C)C(=O)c2cc(-c3cccs3)nn2-c2ccccc2)cc1	n	n	n	n	n	n
CC(=O)c1ccc(N2CCN(C(=O)c3cc(-c4ccncc4)nc4ccc(Cl)cc34)CC2)cc1	n	n	n	n	n	n
COc1ccc(/C=C/C(=O)c2ccc(NC3=NCCCS3)cc2)cc1OC	n	n	n	n	n	n
CN(c1ccccc1)c1ccc(/C=C/[N+](=O)[O-])cc1	28.2	64.0	20.1	n	22.8	n
Cc1cccc2c1N(CCCOc1ccccc1)C(=O)C2=O	n	n	n	n	20	n
Cc1c(CCOC(=O)C23CC4CC(CC(C4)C2)C3)sc[n+]1Cc1ccccc1	n	64.3	n	n	n	n
Cc1ccc2c(c1)C1CN(C)CCC1N2S(=O)(=O)c1cc(C(F)(F)F)ccc1Cl (stereo not given)	n	n	n	n	n	n
COc1ccc(Cl)cc1C1=NOC2(CCC2)C(=O)N1Cc1cccc(C#N)c1	n	n	n	n	n	n
Cc1ccsc1C(=O)OCC(=O)Nc1cccc(S(=O)(=O)N2CCOCC2)c1	n	n	n	n	n	n
COC(=O)c1cc2c(ccn2-c2ccc(F)cc2)n1Cc1ccc(OC(C)=O)cc1	n	n	20.9	n	n	n
CCn1c(SCC(=O)NCc2ccc3c(c2)OCO3)nnc1-c1cccs1	n	n	n	n	n	n
CC(OC(=O)CSCC(=O)Nc1ccc(Cl)cc1)C(=O)N(C)Cc1ccccc1 (stereo not given)	n	n	n	n	n	n

Screening data (PubChem BioAssay)
